Measured values from publication PMC8384837, “Expanding the binding specificity for RNA recognition by a PUF domain”.

molecular target: PUM1 PUF domain R4-AFP (Homo sapiens, UniProt Q14671 828-1176, N971A;H972F;Q975P); assay: yeast three-hybrid, YBZ-1, SC-Leu-His + 0.5 mM 3-AT, 4 days; settings: tags: N-Gal4 AD-HA kept; label: inside an RPR1-promoter hybrid RNA with tandem MS2 sites; ssRNA
Outline: (§1)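 The interaction score is the log change in variant frequency from input to selection. Scores were computed in log2 with a pseudocount of 1 for absent variants, using Illumina sequencing of PCR-amplified repeat regions. The input came from four days on SC-Leu and the selection from four days on SC-Leu-His + 0.5 mM 3-AT. The cells were strain YBZ-1 (LexA–MS2 coat fusion, HIS3 reporter) co-expressing Pumilio-1 PUF domain libraries and matching RNA elements from a centromeric plasmid.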

Chain of PUM1 PUF domain R4-AFP (Q14671 828-1176 N971A/H972F/Q975P): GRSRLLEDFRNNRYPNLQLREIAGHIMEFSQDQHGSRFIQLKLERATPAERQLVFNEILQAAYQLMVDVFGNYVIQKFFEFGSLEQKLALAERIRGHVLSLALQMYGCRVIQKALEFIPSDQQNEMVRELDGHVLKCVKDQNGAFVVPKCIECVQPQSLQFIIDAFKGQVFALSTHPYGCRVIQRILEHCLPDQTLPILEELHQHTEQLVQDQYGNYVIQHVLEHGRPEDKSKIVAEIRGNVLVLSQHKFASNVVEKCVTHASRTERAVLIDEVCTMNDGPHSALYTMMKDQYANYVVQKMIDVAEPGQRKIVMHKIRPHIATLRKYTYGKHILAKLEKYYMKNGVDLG

Row | Sequence | binding signal
1 | GGCUAGAACUAGUGGAUCCCCCGGCGCCCGGCGGCUCGAGCCCGGGUAAGUGUAAAUAGUCUGCAUGCCGCCGGGCGCCAUGCCUGCAGGUCGACUCUAGAAAACAUG | 3.88 log2 enrichment (interaction score)
2 | GGCUAGAACUAGUGGAUCCCCCGGCGCCCGGCGGCUCGAGCCCGGGUAAGUGUAUAUAGUCUGCAUGCCGCCGGGCGCCAUGCCUGCAGGUCGACUCUAGAAAACAUG | 5 log2 enrichment (interaction score)
3 | GGCUAGAACUAGUGGAUCCCCCGGCGCCCGGCGGCUCGAGCCCGGGUAAGUGUACAUAGUCUGCAUGCCGCCGGGCGCCAUGCCUGCAGGUCGACUCUAGAAAACAUG | 6.13 log2 enrichment (interaction score)

molecular target: PUM1 PUF domain R5-KQT (Homo sapiens, UniProt Q14671 828-1176, C1007K;R1008Q;Q1011T); assay: as above; settings: tags: N-Gal4 AD-HA kept; label: inside an RPR1-promoter hybrid RNA with tandem MS2 sites; ssRNA
Sequence (Q14671 828-1176 C1007K/R1008Q/Q1011T): as the sequence (Q14671 828-1176 N971A/H972F/Q975P) above, with A144N, F145H, P148Q, C180K, R181Q, Q184T counted along it
Outline: as §1

Row | Sequence | binding signal
4 | GGCUAGAACUAGUGGAUCCCCCGGCGCCCGGCGGCUCGAGCCCGGGUAAGUGUCAAUAGUCUGCAUGCCGCCGGGCGCCAUGCCUGCAGGUCGACUCUAGAAAACAUG | 4.51 log2 enrichment (interaction score)
5 | GGCUAGAACUAGUGGAUCCCCCGGCGCCCGGCGGCUCGAGCCCGGGUAAGUGUUAAUAGUCUGCAUGCCGCCGGGCGCCAUGCCUGCAGGUCGACUCUAGAAAACAUG | 2.84 log2 enrichment (interaction score)
6 | GGCUAGAACUAGUGGAUCCCCCGGCGCCCGGCGGCUCGAGCCCGGGUAAGUGUAAAUAGUCUGCAUGCCGCCGGGCGCCAUGCCUGCAGGUCGACUCUAGAAAACAUG | 2.17 log2 enrichment (interaction score)
